Most compounds without a hit are left out; they make up all but 22% or so of the library.
E-sel TNF inh: blocks E-selectin expression induced by TNF alpha; AID 1246; HUVEC TNFa-induced E-selectin immunofluorescence, high content; inhibition, % at 2 µM; 120,000 compounds, 0.71% hits;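 active = inhibition above the batch mean plus 3 SD, and confirmed as a hit on visual image review, cut at about 43% in these data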;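 note: 0% = TNF-stimulated DMSO wells and 100% = unstimulated control wells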
cytoskel mod: modifiers of cytoskeleton assembly; 91,000 compounds, 0.18% hits; inhibition, % at 2 µM; HUVEC TNFa F-actin phalloidin imaging, high content;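 active = inhibition above the batch mean plus 3 SD and confirmed as a hit by visual image inspection, cut at about 30% in these data, passing the limit was not always enough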
CYP2C19 inh: human CYP2C19 inhibition. P33261. CYP2C19 Supersomes, luciferin-H EGE luminescence, 30 min. inhibition, % at 5 µM. 96,000 compounds, 21% hits. AID 778;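 active = CYP2C19 inhibition above a set limit at 5 µM in the primary screen, cut at about 50% in these data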;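 note: plate controls were negative control wells for no effect and 2.5 mM tranylcypromine positive control for full effect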
Target sequence (P33261 whole entry, looked up): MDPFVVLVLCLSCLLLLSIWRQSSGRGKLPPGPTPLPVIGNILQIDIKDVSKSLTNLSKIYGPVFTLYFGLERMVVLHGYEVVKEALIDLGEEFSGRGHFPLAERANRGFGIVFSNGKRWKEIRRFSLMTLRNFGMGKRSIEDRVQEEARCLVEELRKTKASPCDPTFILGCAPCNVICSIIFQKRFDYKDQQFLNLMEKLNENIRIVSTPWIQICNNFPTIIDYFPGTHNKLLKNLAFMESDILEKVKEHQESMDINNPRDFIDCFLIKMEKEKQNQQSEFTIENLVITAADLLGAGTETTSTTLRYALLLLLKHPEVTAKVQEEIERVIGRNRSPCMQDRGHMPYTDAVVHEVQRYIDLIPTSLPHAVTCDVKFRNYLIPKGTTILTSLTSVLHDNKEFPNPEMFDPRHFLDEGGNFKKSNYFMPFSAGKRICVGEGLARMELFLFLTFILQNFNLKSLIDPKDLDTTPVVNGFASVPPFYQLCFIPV
CYP2C9 act: increases human cytochrome P450 2C9 activity; P11712; recombinant CYP2C9, luciferin-H conversion, luminescence; hits give high values; factor 1 = untreated enzyme, 0 = blocked; activation factor at 5 µM; 96,000 compounds, 1.4% hits; AID 1024;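 active = activation factor of 2 or more for CYP2C9 at a 5 µM dose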;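 note: 0 = sulfaphenazole-blocked wells and 1 = vehicle-only wells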
CYP2C9 inhib: human CYP2C9 inhibition; 96,000 compounds, 20% hits; P11712; CYP2C9 Supersomes, luciferin-H conversion, luminescence; inhibition, % at 5 µM;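 active = blocking of liver enzyme CYP2C9 beyond about 50% at 5 µM, limit read from the data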
CYP2C19 act: cytochrome P450 2C19 (human) activation; recombinant CYP2C19, luciferin-H EGE luminescence; hits give high values; 0 = fully inhibited enzyme, 1 = untreated enzyme; activation factor at 5 µM; 96,000 tested, under 10 active; AID 1025;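 active = activation factor of at least 2 at 5 µM in the primary screen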;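 note: 0 = wells with 2.5 mM tranylcypromine and 1 = vehicle-only wells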
Active calls of the source: *; . = not tested or not shown.

SMILES | E-sel TNF inh | cytoskel mod | CYP2C19 inh | CYP2C9 act | CYP2C9 inhib | CYP2C19 act
O=S(=O)(c1ccc2c(c1)OCO2)N1CCN(c2nnnn2-c2ccccc2)CC1 | -84.8 | . | 29.1 | 0.7 | 29.0 | 0.7
CC(C)(CO)NC(=O)CCCOc1ccc(Cl)cc1Cl | 8.4 | 31.1 | 55.1* | 0.8 | 21.6 | 0.4
Cc1noc(C)c1COC(=O)c1ccc2c(c1)OCO2 | -0.2 | 13.0 | 36.4 | 0.6 | 36.5 | 0.6
CSc1nnc(-c2ccc(F)cc2)o1 | 7.6 | 2.9 | -7.0 | 1.1 | -10.7 | 1.1
CCN(CC)c1nc(C)c(C(C)=O)cc1C#N | . | 7.2 | 53.5* | 0.8 | 17.4 | 0.5
C#CCn1cc(C=C2C(=O)c3ccccc3C2=O)c2ccccc21 | 0.9 | . | . | . | . | .
COc1ccccc1/C=C(\NC(=O)c1ccc(OC)c(OC)c1)C(=O)Nc1cc([N+](=O)[O-])ccc1C | -24.8 | . | . | . | . | .
O=C(COc1ccccc1)Nc1ccccc1C(=O)NCc1ccco1 | . | -7.1 | 58.3* | 0.4 | 63.5* | 0.4
C=C(C)CSc1nc(N)cc(=O)[nH]1 | -40.7 | . | 4.0 | 1 | -1.3 | 1
COC(=O)c1ccc(CSc2nccn2C)cc1 | -2.8 | -4.1 | 65.1* | 1.1 | -10.7 | 0.3
CCOC(=O)C1NC(=O)CC1c1ccccc1 (configuration not stated) | 1.2 | -9.5 | -3.1 | 1 | -1.3 | 1
O=C(Nc1nc(-c2ccc(S(=O)(=O)N3CCCC3)cc2)cs1)c1cccs1 | -11.7 | -14.1 | 33.4 | 0.4 | 61.6* | 0.7
C/C(=N\NC(=O)COc1ccc(C#N)cc1)c1ccccc1OC(F)F | -7.9 | . | . | . | . | .
COc1ccc(C(CC(=O)c2ccccc2)S(=O)(=O)c2ccc(C)cc2)cc1 (configuration not stated) | -29.6 | -39.9 | 26.5 | 0.9 | 13.1 | 0.7
CN(C)C(=O)Cn1c(SCC(=O)Nc2ccc3c(c2)OCO3)nc2ccccc21 | 11.7 | 3.1 | . | . | . | .
Cc1occc1C(=O)Nc1cccc(C(F)(F)F)c1 | 12.3 | -3.1 | . | . | . | .
Cc1ccc(-c2noc(CCC(=O)Nc3cc(C)ccn3)n2)cc1 | . | 0.1 | 42.6 | 0.8 | 24.2 | 0.6
CCSc1nc(C)c(C(C)=O)cc1C#N | -4.2 | -0.8 | 26.1 | 0.9 | 9.6 | 0.7
CCCCCn1c(CN2CC(C)OC(C)C2)nc2c1c(=O)n(C)c(=O)n2C (configuration not stated) | 0.3 | . | 1.8 | 1 | 2.5 | 1
c1ccc(CN2CCOCCOCCOCCOCCOCCOCC2)cc1 | 10.6 | . | . | . | . | .
S=C(NCCC(c1ccccc1)c1ccccc1)Nc1ccccc1Cl | -78.4 | 17.0 | 55.4* | 0.3 | 66.4* | 0.4
CCOC(=O)N1CCN(c2ccccc2O)CC1 | 4.4 | -6.3 | 36.1 | 0.7 | 26.8 | 0.6
Cc1nnc(SCCn2c(N3CCN(C)CC3)nc3c2c(=O)[nH]c(=O)n3C)s1 | 14.3 | 2.7 | 0.5 | 0.9 | 10.1 | 1
Cc1onc(-c2ccccc2Cl)c1C(=O)Nc1nnc(-c2ccc(Br)cc2)s1 | . | 4.2 | 13.9 | 0.6 | 40.3 | 0.9
Cc1ccc(S(=O)(=O)c2c(C)cc(C)nc2Oc2cccc(C)c2C)cc1 | 34.9 | 1.1 | 13.1 | 0.8 | 16.0 | 0.9
SMILES | E-sel TNF inh | cytoskel mod | CYP2C19 inh | CYP2C9 act | CYP2C9 inhib | CYP2C19 act
Cc1ccc(C(=O)NCc2ccc3c(c2)OCO3)cc1S(=O)(=O)N1CCCCC1 | -22.0 | -10.9 | 51.1* | 0.2 | 81.0* | 0.5
Cc1ccc(OCc2nc(-c3ccc(Cl)cc3)n[nH]2)cc1 | 14.2 | 10.6 | 95.4* | 0.1 | 94.1* | 0
CC(=O)N1CCC2(CC1)C(C#N)=C(N)Oc1n[nH]c(CSc3ccc(C)cc3)c12 | . | -19.2 | 41.2 | 0.5 | 52.9* | 0.6
COc1cc(N)ccc1C(=O)O | . | 10.9 | -14.6 | 1 | -0.1 | 1.1
O=C(OCc1ccccc1)c1ccc2c(c1)-c1ccccc1C2=O | -51.7 | -23.3 | 34.6 | 0.4 | 55.3* | 0.7
Cc1nn(-c2ccccc2)c(Cl)c1/C=C(\CC(=O)O)c1nc2ccccc2s1 | 42.4 | 5.0 | 19.1 | 0.3 | 74.3* | 0.8
COc1ccc(C(C)C)cc1S(=O)(=O)NCc1ccccn1 | -7.5 | 3.0 | 65.4* | 0.5 | 52.2* | 0.3
CCNc1nnc(-c2ccc(C)cc2)o1 | -21.0 | 17.8 | 60.8* | 0.8 | 18.6 | 0.4
Nc1c(N2CCCCC2)c(=O)[nH]c(=O)n1-c1ccccc1 | -8.1 | 19.8 | 54.8* | 1 | -3.7 | 0.5
CC1CCCN(C(=O)Cn2cnc3c2c(=O)n(C)c(=O)n3C)C1 (configuration not stated) | 5.3 | -6.2 | -4.9 | 1 | 0.4 | 1
Cc1cccc2[nH]c3c(N4CCN(C(=O)c5ccco5)CC4)ncnc3c12 | -4.7 | -16.1 | 89.6* | 0.6 | 38.8 | 0.1
Cc1cc(C)n(S(=O)(=O)c2cccc(Cl)c2Cl)n1 | . | -0.8 | 54.1* | 0.7 | 25.5 | 0.5
CC(C)C1Cc2c(C#N)c(N)sc(=S)c2CO1 (configuration not stated) | 23.7 | 13.8 | 50.9* | 0.2 | 84.4* | 0.5
Cc1ccc2c(c1)N(CCC(=O)NCC1COc3ccccc3O1)C(=O)CO2 (configuration not stated) | . | -2.1 | 75.7* | 0.6 | 35.4 | 0.2
O=C(COC(=O)c1ccc(S(=O)(=O)N2CCc3ccccc3C2)cc1)NC1CCS(=O)(=O)C1 (configuration not stated) | -57.0 | . | . | . | . | .
CCN(C(=O)CSc1ncn[nH]1)C1CCCCC1 | 23.7 | 5.1 | 13.0 | 0.9 | 10.0 | 0.9
Cc1ccnc(NC(=O)CCC(=O)N(CC(=O)NCc2ccccc2)c2ccc3c(c2)OCO3)c1 | -16.4 | -12.7 | . | . | . | .
COn1c(C)c(C(C)=O)c2c3nonc3ccc21 | 45.0 | -9.7 | 61.2* | 0.5 | 50.5* | 0.4
Cc1ccc(CNS(=O)(=O)c2ccc(C(C)(C)C)cc2)n1C | -27.6 | -5.5 | 73.2* | 1.9 | -89.6 | 0.3
CC1=CC(C)(C)N2C(=O)C3(C(C#N)=C(N)Oc4cc(C)oc(=O)c43)c3cc(C)cc1c32 (configuration not stated) | -15.5 | 11.6 | . | . | . | .
Cn1c(=O)c2c(nc(OCc3ccc4c(c3)OCO4)n2Cc2ccccc2Cl)n(C)c1=O | 3.9 | 5.6 | 56.2* | 0.9 | 10.2 | 0.4
Cc1ccc(C)c(N2CCN(C(=O)c3ccc(Cn4c(=O)[nH]c5ccccc5c4=O)cc3)CC2)c1 | -12.8 | 11.4 | 70.3* | 0.3 | 74.9* | 0.3
CC(=O)N1CCc2[nH]c3ccccc3c2C1 | -0.3 | 6.3 | 33.1 | 0.9 | 12.9 | 0.7
O=C(O)CCCC(=O)Nc1nc(-c2ccccc2)cs1 | . | 48.7 | 9.6 | 1 | 0.2 | 0.9

Assay outcomes deposited in PubChem BioAssay by several laboratories.
